This passage reports z-score results from PubChem BioAssay AID1508600 (Functional Genomics Laboratory (NCATS/FGL), 2020).

Among all 53,000 sequences or so, about 3,700 (7%) were called active. This excerpt belongs to a sample that is enriched for actives. Unmarked numbers belong to inactive results.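 How the source made its calls: active means gene knockdowns whose robust z-score for IL-1 alpha signal is at least 2 or at most -2, so actives lie on both sides; inactive means the rest.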

This experiment is described as follows: Components of the Cytosolic LPS Sensing Pathway: Gene Identification via Genome-wide siRNA Screen.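 Further: robust z of the log signal after scaling to non-targeting control siRNA wells of the plate.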 Conditions: RAW264.7 macrophages, IL-1a HTRF, actives lie on both sides, screened at 100 nM (by protocol), cells primed 5 h with Pam3CSK4 first. The gist of the method:
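Cells (RAW264.7, 1×10^4 per well) were transfected with siRNA at 100 nM and cultured 48h at 37 degrees C. Pam3CSK4 was added for 5 hours; LipidA transfection followed for 24 hour. IL-1a was then measured by HTRF.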
For orientation: Time-resolved FRET reads energy transfer from a long-lived donor to a nearby acceptor.
As to GGAAAGCACAUCCUCUUUGTT against Gpx6, the z-score was 1.02.

For CCGCUCACGUGAAAAAGUUTT against Tars2, the z-score was 0.327. Then GGGCAUCAGCUAUUAAAGATT against Tpmt, with 0.488.

Consider “GCUACUGACCAUUCUAACUTT against Tmem198b”, for which the z-score was 0.264. Then GCUGAAAUCCAGGAUAGAGTT against Zw10, with -2.03 (active).

Turning to GCGGUUUGUCUUCAACAAGTT against Il1b, the z-score was 0.22. Then GCCAUUGCUUUAUAAGGUUTT against Olfr901, with -1.24; and CGAUUAGUCUCUCAUUAUUTT against Ipo11, with -1.12; and CCUGAACAUGAGUUAAAAGTT against Lmo4, with 0.156. On to CGUAAACAUUUCCUUCUACTT against Dmbt1, for which the z-score was -0.718. As to GGAGAUGAUACAUAAUCUATT against Psmd12, the z-score was -0.0292.

As for GGGUAGUCACUCAAUAAAUTT against Pear1, the z-score was -0.54. Regarding GGCUUCAAAACAUUUUCAGTT against Kansl1l, the z-score is 2.81 (active). Consider GCUGGUUACAUAAAGCUACTT against Slc25a51, for which the z-score is 0.0694. Then GCUCCGAAGAGCUAAUACUTT against Tmem25, with 0.944; and GCUAAGAAUAGGAGUUAGATT against Ift57, with 0.419. With GGAAAUGUUUACCUGCCAUTT against Zfp512, the z-score is 2.32 (active). For the sequence CCUGUAUACUAUCACUUGUTT against Casp8, the z-score was 0.103.

For GCUCGAUUCAGAAAUCUACTT against Sgce, the z-score was -0.735. Take CGUAGCCGAGAAGACCCUATT against Shh: the z-score is 0.0734. Then GCUGUAUGGCUAAGCAGUGTT against Olfr113, with -0.42; and GCUAUGUAAGACAUUUAACTT against Ccdc162, with 1.6.

On to GGGAGAAUCGAACUAUAAATT against Raver1, for which the z-score was -0.477. The result for CCAGUCCUACUUAGCAAAGTT against Lrrc75a reads -1.48; that for GUUCCGACUGAACUUGUAUTT against Psmb3, -2.55 (active). The result for GCCUUUGUACAAUGACUAUTT against Prpf38a reads -0.127; that for GGAAACAAAGUCAAUGUGGTT against Cnn1, -0.522; that for GGAGAGCUGGAACAAUAGCTT against Bcl2l2, 2.26 (active). The result for “GCACAUUCAUAGGAGUACCTT against Vmn1r237” reads 0.371. Turning to GGUGAUGGGCAAGGUGUUCTT against Syvn1, the z-score was 0.25.
